Anthrax LF prot: inhibitors of Bacillus anthracis lethal factor protease; inhibition, % at 10 µM; P15917; actives 0.12% (n = 360,000); multiplex microsphere protease cleavage assay, LF
MazF activator: increases E. coli MazEF RNase cleavage of RNA; P0AE70; FAM/BHQ RNA-DNA oligo cleavage fluorescence, 5 h; activation, % at 20 µM; actives 0.32% (n = 350,000); in the data active = activation above about 50%
Target sequence (P0AE70 whole entry, looked up): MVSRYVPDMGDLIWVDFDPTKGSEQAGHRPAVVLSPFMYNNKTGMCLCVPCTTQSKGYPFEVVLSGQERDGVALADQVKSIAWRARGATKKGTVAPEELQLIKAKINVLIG
BoNT A protease: inhibitors of Botulinum neurotoxin A light chain protease; multiplex microsphere protease substrate cleavage, flow cytometry; inhibition, % at 10 µM; actives 0.17% (n = 360,000); AID 588499
BoNT-F LC inh: BoNT F light chain protease inhibition; actives 0.22% (n = 360,000); inhibition, % at 10 µM; Multiplex microsphere protease cleavage assay, flow cytometry; AID 588497; in the data active = inhibition above about 35%, passing the limit was not always enough; inconclusive = no clear call, values can overlap the other calls
Bead autofluor: flagged as autofluorescent in microsphere protease counterscreen; compound autofluorescence counterscreen, microsphere flow cytometry; stronger effect = higher value; fluorescence intensity (no concentration beside the values); actives 3.1% (n = 360,000); in the data active = fluorescence intensity above about 16000; inconclusive = no clear call, values can overlap the other calls
Large screens that a line does not name were inactive; ! = a repeat was not active. This is a sample that favours compounds with a hit; in the whole collection about 3.7% have one here. Rule as the data show it, unless noted: active = inhibition above about 30%; inconclusive = no clear call, values can overlap the other calls; inactive = below that.

Cc1nc(N)sc1-c1csc(N(C)c2ccc(O)cc2)n1	Bead autofluor 23793
CNC(CC(C)C)C(=O)NC1C(=O)NC(CC(N)=O)C(=O)NC2C(=O)NC3C(=O)NC(C(=O)NC(C(=O)O)c4cc(O)cc(O)c4-c4cc3ccc4O)C(O)c3ccc(c(Cl)c3)Oc3cc2cc(c3OC2OC(CO)C(O)C(O)C2OC2CC(C)(N)C(O)C(C)O2)Oc2ccc(cc2Cl)C1O (centres undefined)	none
COC(=O)c1[nH]c2ccccc2c1NS(=O)(=O)c1ccc(F)c(C)c1	Bead autofluor 16616
Cc1ccc(C(=O)OCC(=O)Nc2c(C)n(C)n(-c3ccccc3)c2=O)cc1[N+](=O)[O-]	MazF activator 50
CCCCN(CCCC)CC1OCc2ccccc2CO1	Bead autofluor 20889
CC(C)(/C=N/NC(=O)CSCc1ccc(Cl)cc1)CCC#N	none
Cn1c2ccccc2c2nnc(N/N=C/c3ccc(O)cc3)nc21	BoNT-F LC inh inconclusive
CCn1c(CNC(=O)c2ccccc2F)nnc1SCC(=O)NC1CCCCC1	none
Cc1noc(C)c1CSc1nnc2ccccn12	Bead autofluor 19015
Fc1ccccc1N1CCN(Cc2ccc3c(c2)OCO3)CC1	Bead autofluor 21279
O=C1c2cccc3c([N+](=O)[O-])ccc(c23)C(=O)N1c1nccs1	Bead autofluor 23502
CC(C)(C)NC(=O)NC(=O)CN1CCN(S(=O)(=O)c2ccccc2)CC1	Bead autofluor 16805
CO/N=C/NC(=O)c1cn(-c2ccc(F)cc2)c(=O)c2ccccc12	Bead autofluor 16209
O=C(CCCc1ccccc1)NCCc1ccc(F)cc1	BoNT-F LC inh inconclusive
O=C1NC(=O)N(Cc2ccccc2F)C1=O	none
O=S(=O)(c1cccc(F)c1)N1CCN(Cc2ccc3c(c2)OCO3)CC1	Bead autofluor 16310
Cc1cccc(OCC2CCCN(Cc3nc(C4CC4)no3)C2)c1 (centres undefined)	none
Cc1cc(/C=C(/C#N)c2nc3ccccc3[nH]2)c(C)n1-c1cc(C(=O)O)cc(C(=O)O)c1	none
COc1ccc(Cn2c(=O)oc3ccc(C)cc32)cc1OC	Bead autofluor 22068
CCNC(=O)CN(CCc1ccccc1)S(=O)(=O)c1ccc(OC)cc1	Bead autofluor 16480
COc1ccccc1NC(=O)c1ccc2nc(-c3ccccc3)c(-c3ccccc3)nc2c1	BoNT A protease inconclusive, Bead autofluor 20872
Cn1c(Sc2ccc(C(F)(F)F)cc2[N+](=O)[O-])nnc1-c1ccccc1	Bead autofluor 18706
O=C(O)c1cc([N+](=O)[O-])ccc1NCc1cccnc1	none (no result: Anthrax LF prot, BoNT A protease, BoNT-F LC inh, Bead autofluor)
Cc1[nH]nc(N=CC2=C(O)CC(C)(C)CC2=O)c1-c1ccc(Cl)cc1	BoNT A protease inconclusive, Bead autofluor 20907!
CCOC(=O)C1=C[C@@H](c2ccccc2)N(S(=O)(=O)c2ccc(C)cc2)[C@H]1c1cccc(Cl)c1	none (no result: MazF activator)
CCCCn1c(SCC(=O)Nc2cc(C)on2)nc2ccsc2c1=O	none
C=CCc1ccc(OCCOCCN(C)C)c(OC)c1	none
Cc1ccc(NC(=O)CS(=O)CC(=O)N(CC(=O)NC2CCCC2)c2ccc3c(c2)OCCO3)cc1 (centres undefined)	none
CC1=C(C(=O)NCc2ccccc2)C(c2ccc(C)o2)n2ncnc2N1 (centres undefined)	BoNT A protease inconclusive, Bead autofluor 20601
O=[N+]([O-])c1cc2oc3c(c2c(C=NCc2ccncc2)c1O)CCCC3	none
CSc1nc2ncc3c(n2n1)CC1c2ccccc2CCN1C3=O (centres undefined)	none
Cc1cccc(NC(=O)CCSc2nncn2C)c1	Bead autofluor 22260
Cc1cc(=O)oc2cc(OCC(=O)NCc3cccnc3)ccc12	Bead autofluor 23262
CCOC(=O)c1c(-c2ccccc2Cl)cn2ccccc12	Bead autofluor 21999
COc1cccc(CN2CCNC(=O)C2CC(=O)N(C)C2CCOCC2)c1OC (centres undefined)	none
N#Cc1ccc(Oc2cnccn2)cc1	none
O=C(CCNC(=O)c1ccc(Br)cc1)NNC(=O)C1COc2ccccc2O1 (centres undefined)	none (no result: Anthrax LF prot, BoNT A protease, BoNT-F LC inh, Bead autofluor)
COc1ccc(N2CCN(Cc3cc4c(cc3O)CCC4)CC2)cc1	Bead autofluor 22399
COc1ccc(C(CNC(=O)c2ccc(-c3nc4ccccc4s3)o2)N2CCCC2)cc1 (centres undefined)	Bead autofluor 20254
COc1ccc(NC(=O)Cc2c(SC)c3ccccc3n2Cc2ccccc2)cc1	none
Cc1cc(OCC(=O)OC(C)C(=O)Nc2ccc(N3CCOCC3)cc2)ccc1Cl (centres undefined)	none
Cc1cc(=O)oc2cc(OC(C)C(=O)N3CCOCC3)ccc12 (centres undefined)	Bead autofluor 23796
O=C(Nc1ccc(S(=O)(=O)N2CCOCC2)cc1)c1ccco1	none
CCn1c(CCNC(=O)c2cccs2)nnc1SCC(=O)NC1CCCCC1	BoNT A protease inconclusive, Bead autofluor 21522
CCCS(=O)(=O)c1c(S(=O)(=O)CCC)c2c(N)cccn2c1C(=O)c1ccccc1	BoNT A protease inconclusive, Bead autofluor 16615
O=c1c2ccccc2sn1-c1nccs1	BoNT A protease 101.7
COc1ccc(C2N(C(=O)N3CCOCC3)CCN2S(=O)(=O)c2ccc(C)cc2)cc1 (centres undefined)	Bead autofluor 22397
COc1nc(-c2ccc(C)cc2)ccc1-c1noc(-c2ccco2)n1	none
Cc1ccc(S(=O)(=O)N(C)CC(=O)NNC(=O)CCC(=O)c2ccc(F)cc2)cc1	none
O=C(C1CCN(S(=O)(=O)c2cccs2)CC1)N1CCCCC1	none (no result: Anthrax LF prot, BoNT A protease, BoNT-F LC inh, Bead autofluor)
COC(=O)C1(CC2CC(c3ccncc3)=NO2)CCN(C(=O)OC(C)(C)C)CC1 (centres undefined)	none
O=C(NCc1cccnc1)C1CCN(S(=O)(=O)c2cccnc2)CC1	none
O=C(Cc1cccs1)Nc1nc2c(s1)CCCC2	Bead autofluor 17280
O=C(NC1CCCCC1)c1ccc(NS(=O)(=O)c2cccc3cccnc23)cc1	none
Cc1ccc(S(=O)(=O)N2CCN(Cc3nc4ccccc4[nH]3)CC2)cc1C	none
Cc1cc(OC(=O)C(c2ccccc2)c2ccccc2)c([N+](=O)[O-])c(=O)[nH]1	none
CC(=O)Nc1ccc(-c2ccnc3c2CC(C)(C(=O)NCc2cccc(Cl)c2)O3)cc1 (centres undefined)	none (no result: MazF activator)
COC(=O)C1=C(C)N=c2s/c(=C/c3ccoc3)c(=O)n2C1c1ccccc1 (centres undefined)	MazF activator 88, Bead autofluor 21630
O=C1c2cnc3nc(SCc4cccc(Cl)c4)nn3c2CC2c3ccccc3CCN12 (centres undefined)	Bead autofluor 21140
CCOC(=O)c1cnc(SCC(=O)c2ccccc2)nc1N	Bead autofluor 24281
COc1ccc(-c2nnc(CSc3nnc(-c4ccncc4)n3C3CCCCC3)o2)cc1OC	BoNT A protease inconclusive, Bead autofluor 19681
CC(C)(C)C(=O)Cn1nnc(-c2ccc(C(F)(F)F)cc2)n1	none
Brc1cc(Br)cc(CN2CCSCC2)c1	none
CCCn1c(C(C)NC(=O)c2ccccc2)nc2ccccc21 (centres undefined)	none
CCCN1CCN(c2nc3c([nH]2)c(=N)ncn3CC(O)CO)CC1 (centres undefined)	none
O=C(c1cccnc1)N1CCc2ccccc21	Bead autofluor 20167
Clc1cccc(-c2ccc(/C=N/n3cnnc3)o2)c1Cl	none
CCN1C=C(Cc2ccccc2C)C2=C(C1)C(c1ccccc1C)C(C#N)=C(N)O2 (centres undefined)	none
